Assay results from PubChem BioAssay AID623978 (Broad Institute, 2012).
Potency and affinity values are given separately. Inconclusive results are not listed. Active and inactive are the calls of the source.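 How the source made its calls: active means every replicate run active, each with half-maximal inhibition reached at or below twice the top valid dose; inconclusive means runs disagree, or fits are weak or poor; inactive means every run inactive, including upward signal shifts.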

These compounds were tested against Glycogen synthase kinase-3 alpha (Homo sapiens) (UniProt P49840) (assay: human GSK3 alpha kinase inhibition, dose response, selectivity assay for GSK3beta inhibitor project, biochemical, microfluidics, dry powder samples, set 2 (AID 623978)). Settings: GSK3a microfluidic mobility shift, percent conversion; series mostly up to 35 µM; activity change, negative = inhibition: at the top concentration.
Glycogen synthase kinase-3 alpha (Homo sapiens), sequence (P49840 whole entry, looked up): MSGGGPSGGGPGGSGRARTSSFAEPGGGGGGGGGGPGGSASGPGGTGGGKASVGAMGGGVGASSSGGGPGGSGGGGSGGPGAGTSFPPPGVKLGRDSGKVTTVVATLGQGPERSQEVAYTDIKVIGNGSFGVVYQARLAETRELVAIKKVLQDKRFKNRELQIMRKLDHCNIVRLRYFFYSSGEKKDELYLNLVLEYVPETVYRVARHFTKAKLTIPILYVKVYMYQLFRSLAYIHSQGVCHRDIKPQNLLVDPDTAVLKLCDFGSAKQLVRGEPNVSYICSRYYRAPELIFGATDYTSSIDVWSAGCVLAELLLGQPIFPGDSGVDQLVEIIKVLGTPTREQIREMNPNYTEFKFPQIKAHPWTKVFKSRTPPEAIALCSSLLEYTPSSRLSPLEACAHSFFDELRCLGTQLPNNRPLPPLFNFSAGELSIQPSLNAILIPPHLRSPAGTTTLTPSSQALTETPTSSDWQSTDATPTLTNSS

Activity change, negative = inhibition, inactive:
COc1cc(C(=O)N2CCN(c3ccccn3)CC2)cc(OC)c1OC -2.72%
Cc1ccc(S(=O)(=O)N2CCN(CC(=O)N/N=C/c3ccccn3)CC2)cc1 -22%
O=C(Cc1cccc2ccccc12)Nc1cn(C2CCC2)cn1 -21.6%
